Source: article PMC4336329 (PLoS ONE, 2015)
Screen size: about 310,000 compounds; about 14,000 (4.5%) showed an effect of 50% or more. The effect is printed as a negative number. The full list was thinned out, with strong results kept by preference.

Target: human ether-à-go-go-related gene (hERG) potassium channel (human, UniProt Q12809)
Assay: primary screen, population patch clamp on CHO cells stably expressing hERG; higher = less effect of the substance
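Note: peak tail current of the secondary pulse compared with the same well before compound.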

Sequence of human ether-à-go-go-related gene (hERG) potassium channel (Q12809 whole entry, looked up): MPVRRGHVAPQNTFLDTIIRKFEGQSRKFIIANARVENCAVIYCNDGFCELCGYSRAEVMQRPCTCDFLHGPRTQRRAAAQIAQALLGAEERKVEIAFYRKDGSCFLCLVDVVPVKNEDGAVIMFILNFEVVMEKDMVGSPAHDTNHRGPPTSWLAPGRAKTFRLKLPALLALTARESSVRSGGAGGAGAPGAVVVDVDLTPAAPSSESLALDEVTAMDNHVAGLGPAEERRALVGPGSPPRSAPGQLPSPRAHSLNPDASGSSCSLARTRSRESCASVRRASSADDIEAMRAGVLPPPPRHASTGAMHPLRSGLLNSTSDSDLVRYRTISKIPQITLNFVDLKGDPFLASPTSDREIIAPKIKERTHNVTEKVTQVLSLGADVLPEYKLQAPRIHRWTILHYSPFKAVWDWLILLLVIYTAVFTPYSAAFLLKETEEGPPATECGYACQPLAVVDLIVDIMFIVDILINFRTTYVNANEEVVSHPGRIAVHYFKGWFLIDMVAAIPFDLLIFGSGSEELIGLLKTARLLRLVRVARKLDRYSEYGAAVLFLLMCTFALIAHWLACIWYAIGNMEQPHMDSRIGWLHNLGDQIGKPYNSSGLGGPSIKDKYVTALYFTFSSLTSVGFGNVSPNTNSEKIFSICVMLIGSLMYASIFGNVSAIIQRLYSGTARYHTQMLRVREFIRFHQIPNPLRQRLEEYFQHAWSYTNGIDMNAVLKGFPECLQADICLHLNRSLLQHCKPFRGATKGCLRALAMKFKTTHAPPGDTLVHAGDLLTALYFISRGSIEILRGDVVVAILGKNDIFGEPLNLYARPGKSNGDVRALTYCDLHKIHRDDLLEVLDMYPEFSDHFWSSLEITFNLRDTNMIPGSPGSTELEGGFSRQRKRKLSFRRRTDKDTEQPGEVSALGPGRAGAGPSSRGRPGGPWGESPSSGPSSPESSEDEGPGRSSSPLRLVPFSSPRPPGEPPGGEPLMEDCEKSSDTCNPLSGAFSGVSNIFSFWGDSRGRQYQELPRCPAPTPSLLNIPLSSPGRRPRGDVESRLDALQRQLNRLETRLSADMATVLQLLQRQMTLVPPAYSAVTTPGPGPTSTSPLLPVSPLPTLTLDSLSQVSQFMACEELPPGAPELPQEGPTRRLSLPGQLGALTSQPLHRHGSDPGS

Compound	hERG current change (%, negative = inhibition) at 10uM [%]
COc1ccccc1N1CCN(C2=Nc3cccc4cccc2c34)CC1	-71.5
CCOC(=O)c1sc(NC(=O)CSc2nnc(-c3ccc(OC)cc3)n2CCOC)nc1C	-27.3
COc1ccc2c(c1)c(C(=O)OCCN(C)C)c(C)n2C.Cl	-1.4
O=C1CCCC(=O)C1=C1SCCCS1	-5.96
Cc1cccc(CN2CCC(C(=O)Nc3ccc(Oc4cccnc4)cc3)CC2)c1	-14
CCCn1c(=O)c(C(=O)NCCc2ccc(OC)c(OC)c2)c(O)c2ccccc21	10.5
Cc1ccc(-n2c(SCn3nnc4ccccc4c3=O)nnc2-c2cccnc2)c(C)c1	-39.3
CCCCCCCn1c(=O)c(C(=O)OC)c(N)c2ccccc21	-9
O=C(c1ccc(S(=O)(=O)N2CCCC2)cc1)N1CCN(Cc2ccc3c(c2)OCO3)CC1	-28
COc1ccccc1Nc1nc(N)nc(CSc2ncccn2)n1	-24.2
CCOC(=O)Nc1ccc(C)cc1NC(=O)OCC	11.7
COc1ccc(N2CCN(S(=O)(=O)c3ccc4c(c3)NC(=O)C(C)S4)CC2)cc1 (centres unmarked)	6.85
COc1cccc(NC(=O)N(CCCN2CCOCC2)C(C)c2cc3cccc(OC)c3o2)c1 (centres unmarked)	-29.4
CN(c1ccccc1)S(=O)(=O)c1cccc(NC(=O)COC(=O)C2CCCCC2)c1	13.7
COc1ccc(C(=O)NC(C)c2ccc(-n3ccnc3)cc2)cc1[N+](=O)[O-] (centres unmarked)	-77.9
COc1ccc(-c2cc(C(=O)NC3CC3)c3ccccc3n2)cc1	-64.5

Compound	hERG current change (%, negative = inhibition) at 10uM [%]
COc1ccc2[nH]c(=O)c(CN(CC3CCCO3)C(=O)Nc3ccccc3)cc2c1 (centres unmarked)	-2.72
O=C(Nc1cccc([N+](=O)[O-])c1)N1CCN(c2ccccc2)CC1	-38.7
CC(=O)c1ccc(NS(=O)(=O)c2cccc(C)c2)cc1	-1.86
COc1cccc(-n2cnc3sc(C)c(C)c3c2=O)c1	-12
COc1ccc(C(c2c(NC(=O)c3ccco3)sc(C)c2C)N2CCOCC2)cc1OC (centres unmarked)	-15
O=C(CCN1C(=O)COc2ccccc21)NCCCN1CCN(c2ccccc2F)CC1	-42.7
CSc1ccccc1NC(=O)CN(C)C(=O)Cc1c[nH]c2ccccc12	-0.585
COC(=O)c1c(NC(=O)C2CCC2)sc(C(=O)N(C)C)c1C	4
CC1(c2ccccc2)NC(=O)N(CC(=O)NC(=O)NC2CCCC2)C1=O (centres unmarked)	0.115
Cc1cc(S(=O)(=O)N2CCC(NC(=O)C34CC5CC(CC(C5)C3)C4)CC2)ccc1-n1cnnn1	-15.2
COc1cc(NC(=O)CCN2CCN(C/C=C/c3ccccc3)CC2)cc(OC)c1	-69.3
CC(/C=N/NC(=O)CN1CCN(Cc2ccc(Cl)cc2)CC1)=C\c1ccco1	-69.2
O=C(COc1ncnc2cc([N+](=O)[O-])ccc12)NC(=O)NC1CCCCC1	-56.5
CC1CCN(Cc2nnc(-c3cccc(Br)c3)o2)CC1	-0.585
C[C@@]12C(=O)N(c3ccc(C(F)(F)F)cc3)C(=O)N1[C@@H]1c3ccccc3OC[C@@H]1[C@H]2c1ccccc1	20
Cc1ccc(C)c(N2CCN(C(=O)C3CCCN(c4ncnc5c4nc4n5CCCCC4)C3)CC2)c1 (centres unmarked)	-33.6
